Results taken from PubChem BioAssay AID588397 (National Center for Advancing Translational Sciences (NCATS), 2011).
Values joined by “and” are separate entries in the source; they are usually repeats but may differ in a detail not shown here. Identical values can stand only once. The whole screen tested about 1,300 compounds, of which about 1,000 (77%) were called active. About 7% were inconclusive and are not listed. The call rests on the fitted dose curve; in most records, active means well fitted inhibition curve with a large enough effect; inconclusive means small, poorly fitted or top-dose-only effect; inactive means no such curve, though single readings can be large or run the other way. The set was probably picked from earlier hits. The list shows a part of the results.

assay: qHTS of small molecules that selectively kill Giardia lamblia: Hit Validation.;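 further: viability measured as ATP content by luminescence so killing lowers signal; trophozoites exposed to compounds for 48 h anaerobically at 37 °C; nearly all actives have a fitted effect of over 65% in size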; conditions: Giardia lamblia trophozoite viability, dose-response; series mostly up to 38.3 µM; activity change, negative = killing: at the top concentration
Summary of the method: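 Viability, read as ATP luminescence: trophozoites at 100 cells/well, compound added, 48 hrs anaerobic at 37 deg C, then 15-30 min room-temperature development before reading.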
On the % scale 0 is the no-effect control and ±100 the full control effect; potency means the concentration at half of the fitted maximal effect.

Row | SMILES | activity change, negative = killing | Potency
1 | C[C@]12c3[nH]c4ccc(Cl)cc4c3CCN1C(=O)[C@@H](CC(=O)NCCN1CCOCC1)C[C@@H]2C(=O)N1CCOCC1 | -36.2% (inactive) | –
2 | Cc1nonc1OCCn1c([N+](=O)[O-])cnc1C | – | 1.16 µM (active)
3 | O=C(COc1cccnc1[N+](=O)[O-])Nc1ccc2c(c1)CCC2 | – | 16.3 µM (active)
4 | Cc1ccc(-c2csc(NC(=O)c3ccc([N+](=O)[O-])o3)n2)cc1 | – | 1.63 µM (active)
5 | O=C(COc1cccnc1[N+](=O)[O-])Nc1ccc2c(c1)OCO2 | – | 5.16 µM (active)
6 | O=[N+]([O-])c1ccc(CSc2nnc(-c3cccnc3)o2)cc1 | – | 3.65 µM (active)
7 | CC1CCN(c2c([N+](=O)[O-])nn(-c3ccc4c(c3)OCCO4)[n+]2[O-])CC1 | – | 1.03 µM (active)
8 | CCn1nnc(NC(=O)c2ccc([N+](=O)[O-])o2)n1 | – | 1.45 µM (active)
9 | COc1ccc(C(C)=O)cc1COc1cccnc1[N+](=O)[O-] | – | 6.5 µM (active)
10 | CC(NC(=O)COc1cccnc1[N+](=O)[O-])c1ccc(F)cc1 (centres undefined) | – | 5.79 µM (active)
11 | O=C(Nc1ccc2c(c1)OCCO2)c1cc(-c2ccccn2)nc2ccc(Br)cc12 | – | 4.1 µM (active)
12 | Cc1ccc(OCC(=O)c2cc(C)n(Cc3ccco3)c2C)c([N+](=O)[O-])n1 | – | 1.16 µM (active)
13 | COc1ccc(-n2nc([N+](=O)[O-])c(=NCCc3ccc(OC)c(OC)c3)n2O)cc1 | – | 1.16 µM (active)
14 | COc1ccc(C(=O)COC(=O)c2ccccc2NS(=O)(=O)c2ccc(O)c([N+](=O)[O-])c2)cc1 | – | 1.45 µM (active)
15 | CCCc1nc2c(=O)n(C)c(=O)nc-2n(C)n1 | – | 0.326 µM (active)
16 | Cc1ccc(CC(=O)Nc2ncc([N+](=O)[O-])s2)cc1 | – | 0.13 µM (active)
17 | Cc1cc(C)c(-n2[nH]nnc2=S)c(C)c1 | -11.9% (inactive) | –
18 | CCN(CC)CCCC(C)Nc1c2ccc(Cl)cc2nc2ccc(OC)cc12 (centres undefined) | – | 0.13 µM (active)
19 | Cc1[nH]n(C2=NCCS2)c(=O)c1N=Nc1cccc(C(F)(F)F)c1 | – | 6.5 µM (active)
20 | COc1ccc(C(=O)c2c3ccc([N+](=O)[O-])cc3[n+]([O-])n2CCCN)cc1 | – | 7.29 µM (active)
21 | Cc1ccc(C(=O)c2c3ccc([N+](=O)[O-])cc3[n+]([O-])n2CCCN)cc1 | – | 4.6 µM (active)
22 | CN(C)CCCn1cnc2c(c1=N)C(c1ccccc1)c1ccc3ccccc3c1O2 (centres undefined) | – | 20.5 µM (active)
23 | O=C(COc1ccccc1)N=C1SC2CS(=O)(=O)CC2N1c1ccccc1F (centres undefined) | -32% (inactive) | –
24 | CCn1nc(-c2ccccc2C)nc2c(=O)n(C)c(=O)nc1-2 | – | 0.103 µM (active)

Row | SMILES | activity change, negative = killing | Potency
25 | O=[N+]([O-])c1ccc(-c2nc(C(Cl)Cl)c3ccccc3n2)cc1 | – | 1.3 µM (active)
26 | O=C(COc1cccnc1[N+](=O)[O-])Nc1ncc(Cl)cc1Cl | – | 4.6 µM (active)
27 | O=[N+]([O-])c1cn(-c2nc(-c3ccco3)cc(C(F)(F)F)n2)cn1 | – | 2.59 µM (active)
28 | COc1cc(SC)ccc1C(=O)Nc1nc2ccccc2[nH]1 | – | 0.146 µM (active)
29 | Cc1ccc2nsnc2c1NC(=O)c1ccc([N+](=O)[O-])o1 | – | 3.26 µM (active)
30 | Cc1ccc(OCC(=O)N(Cc2cccc(Cl)c2)C2CCS(=O)(=O)C2)cc1C (centres undefined) | -0.809% (inactive) | –
31 | CN(C)c1cc(NC(=O)CNC(C)(C)CC(C)(C)C)c2ccccc2n1 | – | 1.03 µM (active)
32 | CC(=O)c1c(C)n([O-])c2cc(F)c(F)cc2[n+]1=O | – | 4.1 µM (active)
33 | Cc1c[n+]([O-])ccc1[N+](=O)[O-] | – | 1.3 µM (active)
34 | CC(CSc1nnnn1-c1ccccc1)Cn1c(N2CCCC2)nc2c1c(=O)[nH]c(=O)n2C (centres undefined) | – | 0.183 µM (active)
35 | NC(=O)CCCn1c(C(=O)c2cc(Cl)c(N)c(Cl)c2)c2ccc([N+](=O)[O-])cc2[n+]1[O-] | – | 5.16 µM (active)
36 | O=C(O)c1ccc(NC(=O)c2cc3ccccc3o2)cc1 | – | 6.5 µM (active)
37 | O=C(N/N=C/c1ccc([N+](=O)[O-])o1)c1cn(-c2ccccc2)nc1-c1ccc(Cl)cc1 | – | 1.03 µM (active)
38 | O=C(CCCn1cnc([N+](=O)[O-])n1)Nc1ccc(F)c(Cl)c1 | – | 3.65 µM (active)
39 | Cc1ncc([N+](=O)[O-])n1CCO | – | 4.1 µM (active) and 4.6 µM (active)
40 | CCOC(=O)C1CCN(c2c([N+](=O)[O-])c(C(Cl)Cl)nn2-c2ccccc2)CC1 | – | 2.9 µM (active)
41 | CCCSc1nc2c(cnn2-c2ccc(C)c(C)c2)c(=O)[nH]1 | 27.7% (inactive) | –
42 | CCc1ccccc1NC(=O)CC(NCc1ccccc1)C(=O)O (centres undefined) | -10.3% (inactive) | –
43 | CC(C)CC(=O)Nc1ncc([N+](=O)[O-])s1 | – | 0.206 µM (active)
44 | CN(C(=O)c1cc([N+](=O)[O-])ccc1NCc1cccnc1)c1ccccc1 | -18% (inactive) | –
45 | O=C(Nc1ccc(-c2cn3ccsc3n2)cc1)C1CC1 | – | 3.26 µM (active)
46 | O=C(CSc1ccsc1[N+](=O)[O-])NC1CCCC1 | – | 1.03 µM (active)
47 | Cc1ccc(CN=c2c([N+](=O)[O-])nn(-c3ccc4c(c3)OCCO4)n2O)cc1 | – | 3.65 µM (active)
48 | O=[N+]([O-])c1ccc(-c2ccn[nH]2)o1 | – | 0.0516 µM (active)

Row | SMILES | activity change, negative = killing | Potency
49 | COc1ccc(C2=NCCn3c2c2ccc(C(F)(F)F)cc2[n+]3[O-])cc1 | – | 0.0729 µM (active)
50 | C[C@@H]1[C@H]2[C@@H](O[C@@H]3O[C@H](CO)[C@@H](O)[C@H](O)[C@H]3O)OC=C(C(=O)O)[C@H]2C[C@@H]1O | -3.42% (inactive) | –
51 | CCc1ccc(-c2nc3c(=O)n(C)c(=O)nc-3n(CC)n2)cc1 | – | 0.183 µM (active)
52 | O=C(Cc1ccccc1)N/N=C/c1ccc([N+](=O)[O-])s1 | – | 1.83 µM (active)
53 | O=C(Nc1ccc(C(=O)O)cc1)/C(=C\C=C\c1ccccc1)NC(=O)c1ccccc1Cl | – | 6.5 µM (active)
54 | COc1ccccc1NC(=O)C(=O)N/N=C/c1ccc([N+](=O)[O-])s1 | – | 2.05 µM (active)
55 | CCOC(=O)Cc1csc(SCC(=O)NC2CCCCC2)n1 | -6.03% (inactive) | –
56 | COc1ccc(-c2nc3ccccc3n2OCC(=O)O)cc1 | – | 5.79 µM (active)
57 | O=[N+]([O-])c1ccc(/C=[N+](\[O-])[C@@H]2CCCC[C@@H]2/[N+]([O-])=C/c2ccc([N+](=O)[O-])o2)o1 | – | 0.65 µM (active)
58 | COc1ccc(CC(NC(C)=O)C(=O)NC2CCN(c3ncccc3[N+](=O)[O-])CC2)cc1 (centres undefined) | – | 2.05 µM (active)
59 | CCc1ccc(C(=O)/C=C/c2ccc([N+](=O)[O-])o2)cc1 | – | 1.3 µM (active)
60 | CCC(C(=O)N1CCOCC1)n1nc(C)n2c(cc3cc(C)ccc32)c1=O (centres undefined) | 2.43% (inactive) | –
61 | CN(C)c1ccc(N=Nc2ccccc2C(=O)OCC(=O)N2CCCC2)cc1 | – | 1.45 µM (active)
62 | CCCCCN=Cc1c(C)[nH]n(-c2nc3ccccc3s2)c1=O | – | 3.26 µM (active)
63 | CCN(Cc1ccncc1)C(=O)CC1C(=O)NCCN1Cc1ccc(F)c(F)c1 (centres undefined) | 2.79% (inactive) | –
64 | O=c1[nH][nH]c(-c2ccccc2)c1C=Nc1ccc(OC(F)(F)F)cc1 | -6.83% (inactive) | –
65 | COc1ccc(NS(=O)(=O)c2ccc3oc4ccccc4c3c2)cn1 | -13.8% (inactive) | –
66 | CC(=O)c1ccc(NC(=O)CSc2ccsc2[N+](=O)[O-])cc1 | – | 0.918 µM (active)
67 | O=C1/C(=C/c2ccc(O)c([N+](=O)[O-])c2)SC(=S)N1Cc1ccccc1 | – | 1.45 µM (active)
68 | N#C/C(=C(/O)c1ccc([N+](=O)[O-])o1)c1nc2ccccc2[nH]1 | – | 0.326 µM (active)
69 | Cc1cc2[nH]c3c(c[n+](C)c4ccccc34)c2cc1C | – | 1.16 µM (active)
70 | COc1ccc(NS(=O)(=O)c2cc(NC(=O)c3ccc(=O)[nH]c3)ccc2C)cc1 | 7.37% (inactive) | –
71 | CCC(=O)N1CCN(c2ccc(Cl)cc2NC(=O)c2ccc([N+](=O)[O-])o2)CC1 | – | 1.16 µM (active)
72 | COc1cc(C2Nc3ccccc3C(=O)N2c2ccc3c(c2)OCCO3)ccc1OCC(C)C (centres undefined) | – | 3.26 µM (active)

Row | SMILES | activity change, negative = killing | Potency
73 | CC(=O)N1CCN(c2ccc(NC(=O)c3ccc([N+](=O)[O-])o3)cc2Cl)CC1 | – | 1.45 µM (active)
74 | CC(Oc1ccccc1)C(=O)Nc1nnc(S(=O)(=O)N2CCCCC2)s1 (centres undefined) | – | 3.65 µM (active)
75 | Cc1noc(/C=C/c2cccnc2)c1[N+](=O)[O-] | – | 8.18 µM (active)
76 | COc1ccc(-n2nc([N+](=O)[O-])c(=NCCc3cccc(C)c3)n2O)cc1 | – | 1.3 µM (active)
77 | CC(OC(=O)c1ccc([N+](=O)[O-])s1)C(=O)NC1CCCCC1C (centres undefined) | – | 3.65 µM (active)
78 | CC1CCCCC1NC(=O)COc1cccnc1[N+](=O)[O-] (centres undefined) | – | 2.31 µM (active)
79 | CCN(CC)S(=O)(=O)c1ccc(N2CCCC2)c(NC(=O)c2ccc([N+](=O)[O-])o2)c1 | – | 1.45 µM (active)
80 | O=[N+]([O-])c1nn(-c2ccc3c(c2)OCCO3)n(O)c1=NCCCO | – | 2.05 µM (active)
81 | COc1ccc(S(=O)(=O)N2CCCCC2)cc1NC(=O)c1ccc([N+](=O)[O-])o1 | – | 1.45 µM (active)
82 | O=C(NNC(=O)c1cc(-c2ccncc2)nc2ccccc12)c1ccccc1O | -14.2% (inactive) | –
83 | COc1ccc(-n2nc([N+](=O)[O-])c(=NCCc3ccc(C)cc3)n2O)cc1 | – | 4.1 µM (active)
84 | Cc1oc2c(c1C(=O)N1CCC(C)CC1)C(=O)c1ccccc1C2=O | – | 3.65 µM (active)
85 | O=C(Nc1ncc([N+](=O)[O-])s1)c1cccc([N+](=O)[O-])c1 | – | 0.29 µM (active)
86 | COc1ccc(Cc2noc(CN(C)Cc3ccc(-n4cccn4)cc3)n2)cc1OC | -6.65% (inactive) | –
87 | Cc1onc(-c2ccccc2)c1C(=O)N(Cc1ccccc1)C(C)C | -12.6% (inactive) | –
88 | O=[N+]([O-])c1ccccc1S(=O)(=O)Oc1ccc(/C=N/n2cnnc2)cc1 | – | 0.516 µM (active)
89 | C/C(=N\NC(=O)COc1ccc(C)cc1Br)c1cc([N+](=O)[O-])cs1 | – | 1.63 µM (active)
90 | COc1ccc(-c2nc3c(=O)n(C)c(=O)nc-3n(C)n2)cc1 | – | 0.163 µM (active)
91 | CCC(Oc1ccccc1)C(=O)Nc1ncc([N+](=O)[O-])s1 (centres undefined) | – | 0.103 µM (active)
92 | O=[N+]([O-])c1nn(-c2ccccc2)[n+]([O-])c1N1CCN(c2ccccc2F)CC1 | – | 1.16 µM (active)
93 | Cc1cccc(NC(=O)N2CCN(Cc3ccc4c(c3)OCO4)CC2)c1C | -17.8% (inactive) | –
94 | CCS(=O)(=O)N1Cc2ccccc2CC1C(=O)Nc1ccccc1OC (centres undefined) | -4.77% (inactive) | –
